# Assay results reported in PubChem BioAssay (NCI).
# This is part of a sample that, as a whole, favours compounds with a hit. Of some 83,000 tested, about 20% had one in any assay.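 96-well plates, one dose, 48 hours. Percent growth reported; active if below 10.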 Unmarked numbers belong to inactive results. Active and inactive are the calls of the source.
# Key:
# Assay in all cases: NCI-60 one-dose screen, 48 h (100 = growth as untreated, 0 = no growth, -100 = all killed)
# Details in all cases: 10 µM unless noted
# NCI-H226 lung = test system: NCI-H226 lung
# NCI-H322M lung = test system: NCI-H322M lung
# HOP-62 NSCLC = test system: HOP-62 NSCLC
# NCI-H460 lung = test system: NCI-H460 lung
# HOP-92 NSCLC = test system: HOP-92 NSCLC
# NCI-H522 lung = test system: NCI-H522 lung
# A549/ATCC NSCLC = test system: A549/ATCC NSCLC
# 786-0 renal = test system: 786-0 renal
# COLO 205 colon = test system: COLO 205 colon
Compound,growth (NCI-H226 lung),growth (NCI-H322M lung),growth (HOP-62 NSCLC),growth (NCI-H460 lung),growth (HOP-92 NSCLC),growth (NCI-H522 lung),growth (A549/ATCC NSCLC),growth (786-0 renal),growth (COLO 205 colon)
COC(=O)c1c2c(c(C)[n+]([O-])c1C)C(=O)C(NCc1ccc(F)cc1)=CC2=O,81.6%,15.9%,48.2%,11.5%,42.5%,-11.6% (active),4.34% (active),48.7%,-49.8% (active)
Cc1c(Cl)cc(-n2c(=O)c3ccccc3c3ccccc3c2=O)cc1Cl,108%,87.3%,92.6%,111%,98.4%,98.7%,102%,98.6%,98.2%
CNC(=O)c1cc(Oc2cccc3nc(Nc4ccc(F)c(Cl)c4)ccc23)ccn1,46.9%,76.6%,50.5%,62.5%,77.9%,40%,42.1%,42.6%,43.7%
CCN1C(=O)N(CC)C2C1NN=c1s/c(=C\c3cccs3)c(=O)n12 (stereo not given),79%,42.7%,46.4%,8.1% (active),64.1%,-9.67% (active),25.3%,28.5%,-6.95% (active)
CN(C)c1ccc(-c2ccc3[nH]c(=O)nc(-c4ccccc4)c3c2)cn1,66.6%,77.5%,63%,18.3%,59.1%,19.2%,58.3%,44.5%,37.1%
CCCCCc1nc2c(c3c1CCCC3)CCCC2,88.6%,78.3%,77.6%,83%,56.2%,44.6%,72.6%,85%,89.4%
Fc1ccc(CNc2c3ccccc3nc3ccccc23)cc1F,47.6%,39%,51.3%,14.6%,-8.56% (active),37%,29.1%,31.4%,16.1%
COc1cc(/C=C/C(=O)N2CCN(C(=O)c3cc(OC)c(OC)c(OC)c3)CC2)ccc1OCCCN1C(=O)c2cccc3cccc(c23)C1=O,87%,100%,94.1%,82.6%,-0.534% (active),65.4%,85.3%,73.1%,116%
CCN(CC)c1ccc2nc3c4ccccc4c(=NC(=O)c4ccccc4-c4c5ccc(N(CC)CC)cc5[o+]c5cc(N(CC)CC)ccc45)cc-3oc2c1,76.5%,11.6%,17.4%,-54.1% (active),1.45% (active),-5.73% (active),14.5%,-28.3% (active),-80.1% (active)
N#Cc1c(-c2ccccc2)cc(-c2ccc(Nc3nc(Nc4ccc(F)cc4)nc(Nc4ccc(F)cc4)n3)cc2)nc1N,101%,96.2%,80.5%,104%,46.8%,89%,–,83.9%,81.9%
COc1cc(/C=N/Nc2ncc(-c3cc4cc5c(cc4o3)OCO5)s2)cc(OC)c1OC,76.9%,103%,81%,56.7%,85.3%,40%,37.6%,84.5%,46.4%
Clc1cccc(Cl)c1/C=C/c1cc(/C=C/c2c(Cl)cccc2Cl)[nH]n1,30.6%,38.2%,49.7%,11.4%,102%,-9.35% (active),38.7%,23.1%,17.7%
Cc1cc(C)c(-c2c(C)cc(C)cc2CBr)c(CBr)c1,100%,102%,84.6%,77.2%,106%,66.4%,68.6%,95.8%,78.6%
CS(=O)(=O)c1ccc(Nc2nc(N[C@H]3CCCC[C@H]3N)nc3cc[nH]c(=O)c23)cc1,-4.65% (active),24.1%,21.1%,12.4%,-8.34% (active),-37% (active),33.6%,22.5%,-3.93% (active)
COc1ccc(-c2nc3c(N)c(CO)c(C)nc3o2)cc1,41.2%,92.5%,90.3%,108%,116%,91.6%,–,95.5%,109%
Fc1c[c-]c(-c2ccccn2)c(F)c1.[CH3-].[Pt+2].c1ccc(P(C[PH+](c2ccccc2)c2ccccc2)c2ccccc2)cc1,3.56% (active),2.51% (active),0.563% (active),-68.8% (active),-80.7% (active),-24% (active),-0.672% (active),-52.5% (active),-29.9% (active)

Compound,growth (NCI-H226 lung),growth (NCI-H322M lung),growth (HOP-62 NSCLC),growth (NCI-H460 lung),growth (HOP-92 NSCLC),growth (NCI-H522 lung),growth (A549/ATCC NSCLC),growth (786-0 renal),growth (COLO 205 colon)
Cc1cc(NCCCCNc2ccnc3cc(Cl)ccc23)nc(Nc2ccc(C(=O)N3CCCCC3)cc2)n1,98.6%,22.9%,21.2%,6.46% (active),63.6%,-42.2% (active),13.1%,-87.6% (active),-67.8% (active)
O=C(Nc1ccccc1-c1nc2ccccc2c(=O)[nH]1)c1cc2ccccc2[nH]1,72.2%,84.2%,71.6%,93.2%,68.7%,–,87.6%,98.1%,103%
COc1ccc(-c2ccc3c(c2)sc2nc(-c4ccc(F)cc4)cn23)cc1,80.8%,67.7%,66.3%,15.4%,65.8%,–,30%,76.2%,1.69% (active)
O=[N+]([O-])c1ccc(OCCO)cc1,99.7%,104%,101%,108%,81.2%,102%,105%,109%,107%
Cc1cccc(Cc2cnc(NC(=O)/C=C/c3ccco3)s2)c1,50.3%,37.8%,23.7%,3.34% (active),78%,-12% (active),20%,36%,2.49% (active)
CCN1C(=O)N(CC)C2Nn3c(s/c(=C\c4cccc([N+](=O)[O-])c4)c3=O)=NC21 (stereo not given),88%,64.3%,62.3%,23.8%,75.8%,18.5%,45.1%,36%,6.72% (active)
CCCCCCCCn1ccc2cc(NC(=O)Cn3cc(CN4CCCC4)nn3)ccc21,95.5%,49.5%,74%,-64.5% (active),28%,52.3%,40.2%,16.8%,-81.4% (active)
COc1cc(/C=C/C(=O)c2c(C)nc3ccccc3c2C)ccc1OCCCN1CCN(C(=O)c2ccco2)CC1,63.2%,91.8%,91.5%,98.2%,70%,57.7%,79%,85.9%,99.1%
COc1cccc(-c2nn(-c3ccccc3)cc2-c2ccnc(NCCCNC(=O)Nc3ccc(Cl)c(Cl)c3)c2)c1,47.9%,24.3%,-5.99% (active),18.5%,-11.7% (active),-37% (active),7.3% (active),-38.7% (active),-44.7% (active)
COc1nc2c(c(=O)n1C)CN(c1ccccc1)C(=O)CN2C,52.3% [100 µM],62.1% [100 µM],63.6% [100 µM],59.4% [100 µM],56.9% [100 µM],67% [100 µM],55.7% [100 µM],55.2% [100 µM],68.8% [100 µM]
CNS(=O)(=O)c1n[nH]nc1-c1cc(C(C)(C)C)c(O)c(C(C)(C)C)c1,104%,102%,84.7%,109%,80.2%,80.2%,89.5%,91.2%,103%
C=CCSc1nc2ccccc2cc1/C=N/O,77.8%,81.4%,77.1%,90.4%,58.2%,76.4%,92.5%,100%,94.1%
O=C1c2cccc(NCCN=Cc3cc([N+](=O)[O-])ccc3O)c2C(=O)c2c(NCCN=Cc3cc([N+](=O)[O-])ccc3O)cccc21,77%,77%,55.4%,53.4%,62.4%,45%,84.6%,82.6%,55.9%
NC(N)=Nc1nc2ccccc2n2c1nc1ccccc12,56.7%,43.7%,40.4%,8.12% (active),56.6%,16.1%,17.7%,33.5%,30.3%
O=c1[nH]nc(-c2ccccc2)c2c(-c3ccccc3)onc12,55.4%,59.8%,34.4%,17%,-6.41% (active),-22.5% (active),58.5%,45%,11.3%
